Measured values from PubChem BioAssay (NCI).
The panel holds about 83,000 compounds, 20% with a hit somewhere; the sample as a whole holds those more often.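 Method: cells in 96-well plates; compound added at one concentration; 48 h incubation; percent growth measured; values under 10 scored active.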 A number with no mark means an inactive call. Activity calls are given as the source filed them.

The compounds below were run on HL-60(TB) leukemia (assay: NCI-60 one-dose screen, 48 h (100 = growth as untreated, 0 = no growth, -100 = all killed)). Details: 10 µM unless noted.

Compound	growth
C=CC(=O)N[C@H](Cc1ccc(-c2cc(Cl)cc(Cl)c2)cc1)[C@H](O)[C@@H](O)C(=O)O	109%
C=C1C(=O)O[C@H]2[C@H]1CC/C(Cn1cc(-c3ccc(N)cc3)nn1)=C\CC[C@@]1(C)O[C@@H]21	-27.9% (active)
C=C1C(=O)O[C@H]2[C@H]1CC/C(COC(=O)NCc1c[nH]c3ccc(F)cc13)=C\CC[C@@]1(C)O[C@@H]21	-32.4% (active)
CCn1cc(C(=O)O)c(=O)c2cc(F)c(N3CCN(S(=O)(=O)c4c(C)cc(C)cc4C)CC3)cc21	73%
N#C/C(=C\c1ccc(-c2cccc(C(F)(F)F)c2)o1)c1nc(-c2ccco2)cs1	101%
COc1ccc(-c2ccc(=O)oc2-c2cc(OC)c(OC)c(OC)c2)cc1O	-55.6% (active)
C#CCNc1nc(NCCNC(=O)CCl)nc(N(C)CCCCc2ccccc2)n1	107%
COc1ccc(C(=S)N2CCN(c3cccc(C)c3)CC2)cc1OC	57.3%
NC1=NN=C(N)C1=Cc1cc2ccccc2n2nnnc12	96.8%
CCN(CC)C(=O)C[N+](C)(C)CCOC(c1ccccc1)c1ccccc1	97.5%
FC(F)(F)c1cccc(-c2cn3c(ccc4ccccc43)n2)c1	114%
O=C(/C=C/c1cccc([N+](=O)[O-])c1)c1ccc(Nc2nc(Nc3ccc(F)cc3)nc(Nc3ccc(Cl)cc3)n2)cc1	-42.1% (active)
Cc1cc(/C=C/c2ccc3cc(N(C)C)ccc3[n+]2C)c(C)n1-c1ccccc1	-26.1% (active)
O=c1cc(C(F)(F)F)c2cc(-c3cc4ccccc4c(=O)o3)c(O)cc2o1	38.3%
CNc1nc(S(=O)c2ccc(C#N)cc2)nc2ccccc12 (configuration not stated)	79.9%
CCN1Cc2nc3sc(C)c(C)c3c(=O)n2C=C1C	1.07% (active)
Nc1c(C(=O)Nc2cccc(Cl)c2)sc2nc3c(cc12)C(O)CCC3 (configuration not stated)	2.96% (active)
O=C(c1cnn2c1NC(c1ccc(F)cc1)C2)N1CCCCC1 (configuration not stated)	99.7%
CC/C=C\C[C@H](O)C/C=C1/C(=O)C=C[C@@H]1C/C=C\CCCC(N)=O	-30.9% (active)

Compound	growth
[2H]C1([2H])NC([2H])([2H])C([2H])([2H])N(c2ccc(Nc3ncc4cc(C(=O)N(C)C)n(C5CCCC5)c4n3)nc2)C1([2H])[2H]	22.7%
CCCCN1CCCCn2c1nc1c2c(=O)n(C)c(=O)n1C	108%
COc1ccc(-c2c(C#N)cnc(N)c2-c2nc3cc(C)c(C)cc3[nH]2)cc1	89.4%
C[C@@H]1C[C@H](N)C[C@H](c2ccncc2NC(=O)c2ccc(F)c(-c3c(F)cccc3F)n2)C1	-0.14% (active)
Cc1ccc(O)c(C(=O)O)c1	99.5%
COc1cc(C=Nc2oc(-c3ccccc3)c(-c3ccccc3)c2C#N)cc(CN2CCCC2)c1O	102%
COc1ccc(C2CC(c3cccs3)=NN2c2ccc(S(=O)(=O)NC(=O)NCc3cccc(OC)c3)cc2)cc1 (configuration not stated)	103%
Clc1ccc2c(NCCCNc3nc(-n4ccnc4)nc4ccccc34)ccnc2c1	69.4%
COc1ccc(/C=C2\COc3ccc(O)cc3C2=O)c(OC)c1	11.2%
O=C(/C=C/c1ccc2ccccc2c1)Nc1ncc(Cc2ccccc2)s1	94.4%
Cc1[nH]n(-c2cccc(Cl)c2)c(=O)c1/C=C1\C=Nc2ccc(Br)cc21	38.5%
CC(C)(C)c1cc(C(C)(C)c2ccccc2)cc(Cc2cc(C(C)(C)c3ccccc3)cc(C(C)(C)C)c2O)c1O	112%
OCCN1CCN(c2nc(Nc3ccc(-c4nc5ccccc5[nH]4)cc3)c3cn[nH]c3n2)CC1	-65.8% (active)
O=C(CCCOc1ccc(Br)cc1)Nc1ncc(Cc2ccc(F)cc2)s1	34.7%
CCCn1c(N)c(C(=O)CNc2ccc(I)cc2)c(=O)[nH]c1=O	-5.9% (active)
COc1ccc(CCNc2nc(SC)nc(-c3cccc([N+](=O)[O-])c3)c2C#N)cc1OC	120%
C=CCn1c2ccccc2c2c3c(c4c5ccccc5n(CC=C)c4c21)C(=O)N(O)C3=O	-39.5% (active)
CCCOc1cc2ccccc2cc1C(=O)Nc1nc(N)c2c(ccc3nccc32)[nH]1	-56.3% (active)
